Drawing on PubChem BioAssay (EPA / NIEHS), this text covers outcome and AC50 for 3 compounds.

Experiment [1] can be described thus: ATG_M_61_CIS: Attagene CIS-FACTORIAL HepG2 Assay for M61 Transcription Factor (Internal Marker) (AID 2282937). Conditions: HepG2 Attagene CIS-FACTORIAL M61 internal marker reporter; actives raise or lower the signal. Summed up: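 Readout is reporter mRNA by RT-PCR, fluorescent primer extension and capillary electrophoresis, with gain or loss fitted relative to DMSO. Transfected HepG2 cells carrying endogenous-TF-driven cis reporters were exposed to chemicals for 24 hours.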

The nature of experiment [2]: ATG_EGR_CIS: Attagene CIS-FACTORIAL HepG2 Assay for human Early Growth Response 1 (EGR1) (AID 2282938). Particulars: HepG2 Attagene CIS-FACTORIAL EGR reporter mRNA; actives raise or lower the signal. Summed up: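 After 24 h compound exposure, RNA from reporter-transfected HepG2 cells was reverse-transcribed, PCR-amplified, fluorescently labelled and resolved by capillary electrophoresis. EGR1 reporter transcript changes, up or down, were fitted against DMSO, reflecting endogenous transcription-factor activity.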

Experiment [3] is described as follows: ATG_M_19_CIS: Attagene CIS-FACTORIAL HepG2 Assay for M19 Transcription Factor (Internal Marker) (AID 2282939). Particulars: HepG2 Attagene CIS-FACTORIAL M19 internal marker reporter; actives raise or lower the signal. Summed up:
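Chemical-treated HepG2 (24 h) with MRTU constructs; reporter transcripts detected by fluorescent RT-PCR fragment analysis on capillary electrophoresis. Internal background marker, DMSO as baseline.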

The nature of experiment [4]: ATG_ERE_CIS: Attagene CIS-FACTORIAL HepG2 Assay for Estrogen Response Element (ERE) (AID 2282940). Conditions: HepG2 ERE cis-reporter, Attagene RNA transcript; actives raise or lower the signal. Summed up:
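Human liver cells (HepG2) bearing transiently transfected, promoter-regulated reporter units were exposed 24 h. Reporter mRNA induction was detected by capillary electrophoresis of labelled RT-PCR products and fitted bidirectionally to DMSO.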

Experiment [5] can be described thus: ATG_Ets_CIS: Attagene CIS-FACTORIAL HepG2 Assay for human Erythroblast Transformation Specific (ETS) (AID 2282941). Particulars: HepG2 ETS cis-reporter transcription, actives raise or lower the signal. Summed up:
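Endogenous transcription factor activity read as reporter mRNA via RT-PCR and capillary electrophoresis, with gain or loss fitted bidirectionally against DMSO. Human HepG2 liver cells, transiently transfected CIS reporter constructs, 24 h exposure.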

Experiment [6] deals with Hepatocyte nuclear factor 3-beta (Homo sapiens) (UniProt Q9Y261). In words: ATG_FoxA2_CIS: Attagene CIS-FACTORIAL HepG2 Assay for human Forkhead box A2 (FOXA2) (AID 2282942). Particulars: HepG2 cis-reporter transcription factor activity, 24 h; actives raise or lower the signal. Summed up:
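Endogenous transcription factor activity is captured via cis-element-driven reporter transcripts in transfected HepG2. Total RNA taken at 24 h post-dosing; labelled RT-PCR products resolved by capillary electrophoresis. Gain or loss fitted versus DMSO.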

The nature of experiment [7]: ATG_FoxO_CIS: Attagene CIS-FACTORIAL HepG2 Assay for human Forkhead box O (FoxO) (AID 2282943). Conditions: HepG2 Attagene cis-reporter, FoxO element, mRNA; actives raise or lower the signal. Summed up: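 HepG2 cells transiently transfected with cis-element-driven reporter units report endogenous FoxO activity. After 24 h chemical exposure, reporter mRNA quantified by RT-PCR, fluorescent labeling, HpaI digestion and capillary electrophoresis; bidirectional fit versus DMSO.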

The nature of experiment [8]: ATG_GATA_CIS: Attagene CIS-FACTORIAL HepG2 Assay for human GATA Binding Protein (AID 2282944). Conditions: HepG2 GATA cis-element reporter, Attagene multiplex mRNA; actives raise or lower the signal. Summed up:
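Transfected cis-reporter HepG2 cells were treated with chemicals for 24 hours. Total RNA was then converted to cDNA, amplified with reporter-specific primers and analysed by fluorescent capillary electrophoresis, using DMSO-treated wells as baseline.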

Experiment [9] is described as follows: ATG_GLI_CIS: Attagene CIS-FACTORIAL HepG2 Assay for human Zinc Finger Protein GLI1 (AID 2282945). Particulars: HepG2, Attagene cis-factorial reporter mRNA, GLI element; actives raise or lower the signal. Summed up: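 Transiently transfected HepG2 cells report endogenous transcription factor activity via cis-element-driven reporter units. After 24 h compound exposure, reporter mRNA was measured by RT-PCR with capillary electrophoresis; bidirectional fitting against DMSO baseline.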

Experiment [10] is described as follows: ATG_ISRE_CIS: Attagene CIS-FACTORIAL HepG2 Assay for human Interferon Regulatory Factor 1 (IRF1) binding to an Interferon-Stimulated Response Element (ISRE) (AID 2282948). Conditions: HepG2 ISRE cis-reporter (Attagene), mRNA transcription readout; actives raise or lower the signal. Summed up: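 Endogenous transcription factor activity read as reporter transcript abundance via RT-PCR and capillary electrophoresis. HepG2 cells transiently transfected, 24 h chemical exposure. Gain or loss fitted against DMSO baseline.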

A short description of experiment [11]: ATG_M_32_CIS: Attagene CIS-FACTORIAL HepG2 Assay for M32 Transcription Factor (Internal Marker) (AID 2282949).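 Also: background control marker of the multiplexed CIS panel rather than a real target.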 Conditions: HepG2 Attagene cis-factorial M32 reporter, mRNA; actives raise or lower the signal. Summed up:
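Using DMSO as baseline, bidirectional curve fits were applied to reporter mRNA signals. These came from transiently transfected HepG2 cells exposed for 24 h, with RNA analysed by RT-PCR, FAM primer extension, HpaI digestion and CE.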

The nature of experiment [12]: ATG_M_06_CIS: Attagene CIS-FACTORIAL HepG2 Assay for M06 Transcription Factor (Internal Marker) (AID 2282950). Particulars: HepG2 Attagene CIS-FACTORIAL M06 internal marker reporter; actives raise or lower the signal. Summed up:
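Cells (HepG2, transiently carrying cis-driven reporter units) receive chemical for 24 h before RNA isolation. Reporter cDNA is PCR-amplified, FAM-labelled by primer extension, HpaI-digested and sized on a capillary analyser.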

Experiment [13] concerns the target Hypoxia-inducible factor 1-alpha (Homo sapiens) (UniProt Q16665). Briefly: ATG_HIF1a_CIS: Attagene CIS-FACTORIAL HepG2 Assay for human Hypoxia Inducible Factor 1 (HIF1A) (AID 2282951). Particulars: HepG2 Attagene cis-factorial HIF1a reporter transcription; actives raise or lower the signal. Summed up:
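Activity is fitted in both directions relative to DMSO. Reporter transcripts are read by RT-PCR, fluorescent primer extension and capillary electrophoresis after 24 h chemical treatment. The cells are HepG2 carrying transiently transfected cis-element-driven reporter units responding to endogenous factors.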

The target in experiment [14] is Hepatocyte nuclear factor 6 (Homo sapiens) (UniProt Q9UBC0). In words: ATG_HNF6_CIS: Attagene CIS-FACTORIAL HepG2 Assay for human Hepatocyte Nuclear Factor 6 (HNF6) (AID 2282952). Particulars: HepG2 Attagene cis-factorial HNF6 reporter transcription; actives raise or lower the signal. Summed up:
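First, HepG2 cells were transfected with the multiplexed cis reporter library and dosed with chemical for 24 h. Next, RNA was reverse-transcribed, PCR-amplified and fluorescently labelled. Finally, HpaI-digested fragments were read by capillary electrophoresis.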

Experiment [15] deals with Heat shock factor protein 1 (Homo sapiens) (UniProt Q00613). In words: ATG_HSE_CIS: Attagene CIS-FACTORIAL HepG2 Assay for human Heat Shock Transcription Factor 1 (HSE) (AID 2282953). Particulars: HepG2 HSE cis-reporter, Attagene RNA transcription; actives raise or lower the signal. Summed up: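 Liver-derived HepG2 cells carry transiently introduced multiple reporter units governed by cis promoters. Reporter RNA measured 24 h post-dose through reverse transcription, PCR amplification, fluorescent labelling and capillary electrophoresis, normalised to DMSO.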
Heat shock factor protein 1 (Homo sapiens), sequence (Q00613 whole entry, looked up): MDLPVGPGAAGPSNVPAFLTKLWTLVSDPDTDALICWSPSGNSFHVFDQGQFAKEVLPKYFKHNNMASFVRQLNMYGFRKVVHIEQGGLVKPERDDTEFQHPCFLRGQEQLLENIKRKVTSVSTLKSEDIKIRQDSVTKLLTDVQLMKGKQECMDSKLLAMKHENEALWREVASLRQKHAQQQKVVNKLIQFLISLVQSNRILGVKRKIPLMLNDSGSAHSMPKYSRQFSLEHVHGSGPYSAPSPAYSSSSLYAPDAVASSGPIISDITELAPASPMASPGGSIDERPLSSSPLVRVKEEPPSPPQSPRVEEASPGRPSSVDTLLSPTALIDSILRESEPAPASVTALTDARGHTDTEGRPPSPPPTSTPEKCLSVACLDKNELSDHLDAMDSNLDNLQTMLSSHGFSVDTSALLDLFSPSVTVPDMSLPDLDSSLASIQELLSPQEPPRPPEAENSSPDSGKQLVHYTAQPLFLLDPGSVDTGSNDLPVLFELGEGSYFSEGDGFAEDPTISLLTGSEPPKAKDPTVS

A short description of experiment [16]: ATG_MRE_CIS: Attagene CIS-FACTORIAL HepG2 Assay for human Metal Responsive Element (MRE) (AID 2282954). Conditions: HepG2 MRE cis-reporter transcription, Attagene multiplex; actives raise or lower the signal. Summed up: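 RT-PCR/capillary electrophoresis readout of reporter mRNA, 24 h post-dosing, in HepG2 cells transfected with multiplexed cis-regulated reporter constructs. Gain or loss of signal fitted bidirectionally against DMSO baseline.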

Experiment [17] is described as follows: ATG_PBREM_CIS: Attagene CIS-FACTORIAL HepG2 Assay for human Phenobarbital-responsive Enhancer Module (PBREM) (AID 2282955). Particulars: HepG2 PBREM cis-reporter, Attagene multiplexed transcription; actives raise or lower the signal. Summed up: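 Endogenous transcription factor activity was read from reporter transcripts in transiently transfected human HepG2 liver cells after 24 h dosing. RT-PCR products were fluorescently labelled, HpaI-cut and sized by capillary electrophoresis; activity fitted bidirectionally against DMSO baseline.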

The target in experiment [18] is Paired box protein Pax-6 (Homo sapiens) (UniProt P26367). Briefly: ATG_Pax6_CIS: Attagene CIS-FACTORIAL HepG2 Assay for human Paired Box 6 (PAX6) (AID 2282956). Particulars: HepG2 CIS-FACTORIAL PAX6 reporter transcription, RNA readout; actives raise or lower the signal. Summed up:
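Read-out is reporter transcript level, measured by RT-PCR with fluorescent primer extension and capillary electrophoresis after 24 h dosing of transfected HepG2 cells. Activity in either direction fitted relative to DMSO control.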

Experiment [19] concerns the target Bile acid receptor (Homo sapiens) (UniProt Q96RI1). Briefly: ATG_IR1_CIS: Attagene CIS-FACTORIAL HepG2 Assay for human Nuclear Receptor Subfamily 1 Group H Member 4 (NR1H4), IR1 submotif (AID 2282946). Particulars: IR1 reporter transcription, actives raise or lower the signal. Summed up: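 Fluorescence of capillary-separated, HpaI-digested RT-PCR reporter products gave IR1-element mRNA induction in HepG2 cells 24 h after dosing. Endogenous transcription factors drove the cis-regulated reporters; activity was fitted bidirectionally against DMSO.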

A short description of experiment [20]: ATG_GRE_CIS: Attagene CIS-FACTORIAL HepG2 Assay for human Glucocorticoid Response Elements (GRE) (AID 2282947). Particulars: HepG2 GRE cis-reporter, Attagene multiplex mRNA; actives raise or lower the signal. Summed up:
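Read-out: fluorescent reporter-transcript fragments separated by capillary electrophoresis after RT-PCR. Transiently transfected HepG2 cells carrying cis-element-driven reporter units were dosed for 24 h; gain or loss of signal fitted against DMSO control.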

Active and inactive are the calls of the source. The calls were made as follows: active = hit-call score of the fitted dose curve at least 0.9, where 1 is the maximum; inactive = score below 0.9.

Hepatocyte nuclear factor 6 (Homo sapiens), sequence (Q9UBC0 whole entry, looked up, the tested form may be a part): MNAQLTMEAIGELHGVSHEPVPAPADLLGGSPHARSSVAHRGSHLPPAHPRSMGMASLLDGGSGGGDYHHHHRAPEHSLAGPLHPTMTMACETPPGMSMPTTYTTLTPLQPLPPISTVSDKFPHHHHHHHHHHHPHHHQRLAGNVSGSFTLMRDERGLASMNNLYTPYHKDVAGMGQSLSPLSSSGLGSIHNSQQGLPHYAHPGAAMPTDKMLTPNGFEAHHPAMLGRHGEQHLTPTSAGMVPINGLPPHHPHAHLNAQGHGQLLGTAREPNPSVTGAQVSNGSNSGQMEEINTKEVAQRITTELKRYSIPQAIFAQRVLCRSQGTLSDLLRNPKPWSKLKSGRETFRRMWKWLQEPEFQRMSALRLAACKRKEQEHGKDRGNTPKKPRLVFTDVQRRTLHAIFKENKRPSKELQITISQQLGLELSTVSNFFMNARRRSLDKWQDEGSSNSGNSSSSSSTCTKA
Hepatocyte nuclear factor 3-beta (Homo sapiens), sequence (Q9Y261 whole entry, looked up): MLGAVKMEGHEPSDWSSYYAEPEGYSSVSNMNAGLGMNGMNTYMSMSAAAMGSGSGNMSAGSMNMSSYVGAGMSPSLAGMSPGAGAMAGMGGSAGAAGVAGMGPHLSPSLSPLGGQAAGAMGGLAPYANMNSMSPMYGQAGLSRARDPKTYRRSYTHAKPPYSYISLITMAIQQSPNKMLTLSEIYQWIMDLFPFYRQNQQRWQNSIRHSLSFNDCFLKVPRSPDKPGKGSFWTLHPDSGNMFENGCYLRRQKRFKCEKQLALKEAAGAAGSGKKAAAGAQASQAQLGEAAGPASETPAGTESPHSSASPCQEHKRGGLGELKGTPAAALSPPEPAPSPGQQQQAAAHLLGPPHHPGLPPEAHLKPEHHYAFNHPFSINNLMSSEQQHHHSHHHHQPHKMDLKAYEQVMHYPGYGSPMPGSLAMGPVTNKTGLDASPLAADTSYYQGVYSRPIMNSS
Paired box protein Pax-6 (Homo sapiens), sequence (P26367 whole entry, looked up): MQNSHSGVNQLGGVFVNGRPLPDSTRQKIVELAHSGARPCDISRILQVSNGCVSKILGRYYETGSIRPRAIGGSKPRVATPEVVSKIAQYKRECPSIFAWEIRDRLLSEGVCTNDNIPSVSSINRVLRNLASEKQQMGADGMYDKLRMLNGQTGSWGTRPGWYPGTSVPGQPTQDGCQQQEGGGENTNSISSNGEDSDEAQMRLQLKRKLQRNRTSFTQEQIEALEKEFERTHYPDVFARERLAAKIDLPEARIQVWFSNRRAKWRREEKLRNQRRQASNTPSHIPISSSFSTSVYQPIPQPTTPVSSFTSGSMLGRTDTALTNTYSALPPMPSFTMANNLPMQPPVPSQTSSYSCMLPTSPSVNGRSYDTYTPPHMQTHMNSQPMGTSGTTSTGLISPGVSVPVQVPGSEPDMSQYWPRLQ
Hypoxia-inducible factor 1-alpha (Homo sapiens), sequence (Q16665 whole entry, looked up): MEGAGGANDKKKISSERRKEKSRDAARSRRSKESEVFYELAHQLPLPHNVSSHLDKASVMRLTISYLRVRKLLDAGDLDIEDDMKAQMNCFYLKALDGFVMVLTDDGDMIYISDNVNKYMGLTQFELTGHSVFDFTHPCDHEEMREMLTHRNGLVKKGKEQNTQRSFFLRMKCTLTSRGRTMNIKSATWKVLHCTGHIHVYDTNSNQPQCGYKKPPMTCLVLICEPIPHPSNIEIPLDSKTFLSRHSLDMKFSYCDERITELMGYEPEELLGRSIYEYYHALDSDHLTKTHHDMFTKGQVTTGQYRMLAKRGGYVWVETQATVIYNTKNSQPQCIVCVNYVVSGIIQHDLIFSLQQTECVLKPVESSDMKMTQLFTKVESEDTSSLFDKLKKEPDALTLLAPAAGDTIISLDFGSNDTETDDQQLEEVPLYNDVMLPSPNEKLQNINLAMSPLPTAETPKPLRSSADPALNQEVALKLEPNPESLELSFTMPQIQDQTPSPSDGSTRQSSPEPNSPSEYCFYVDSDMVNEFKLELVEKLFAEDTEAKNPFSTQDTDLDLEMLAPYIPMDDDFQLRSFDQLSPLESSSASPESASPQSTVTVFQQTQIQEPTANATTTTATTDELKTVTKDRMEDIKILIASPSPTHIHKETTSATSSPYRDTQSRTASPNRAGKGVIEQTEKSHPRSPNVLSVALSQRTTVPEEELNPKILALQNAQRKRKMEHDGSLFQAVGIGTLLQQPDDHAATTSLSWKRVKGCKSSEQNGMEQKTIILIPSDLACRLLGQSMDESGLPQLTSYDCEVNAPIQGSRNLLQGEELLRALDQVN
Bile acid receptor (Homo sapiens), sequence (Q96RI1 whole entry, looked up): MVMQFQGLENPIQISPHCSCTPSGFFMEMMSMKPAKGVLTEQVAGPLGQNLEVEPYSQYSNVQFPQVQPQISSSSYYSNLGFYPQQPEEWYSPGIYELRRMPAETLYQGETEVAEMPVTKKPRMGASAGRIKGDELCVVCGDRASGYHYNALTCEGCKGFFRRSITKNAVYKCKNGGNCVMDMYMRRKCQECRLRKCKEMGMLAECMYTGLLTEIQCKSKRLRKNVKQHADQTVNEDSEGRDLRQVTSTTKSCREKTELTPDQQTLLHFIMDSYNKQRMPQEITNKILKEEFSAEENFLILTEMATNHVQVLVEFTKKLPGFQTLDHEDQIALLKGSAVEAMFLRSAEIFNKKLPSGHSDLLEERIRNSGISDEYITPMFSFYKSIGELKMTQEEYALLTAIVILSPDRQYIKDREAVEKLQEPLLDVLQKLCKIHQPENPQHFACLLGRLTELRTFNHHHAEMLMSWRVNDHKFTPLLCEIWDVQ

With `Nc1ccc(-c2ccccc2)cc1`, the outcome in [1], in experiment [2], in experiment [3], in experiment [5], in experiment [6] and in [7] was inactive. The outcome in [8], in experiment [9], in experiment [10], in [11], in experiment [12] and in [13] was inactive. In addition, the result in [14], in [15], in [17] and in [18] was inactive. The AC50 – broadly, the midpoint of the concentration-response curve, whichever way the signal moves – in [4] was 32 µM (active); in experiment [16] it was 56.8 µM (active).
Take `Cc1ccc2nc3sc(=O)sc3nc2c1`: the compound was called inactive in [1], in [2], in experiment [3], in experiment [4], in experiment [9] and in experiment [10]. The call in experiment [11], in [12], in [13], in experiment [14], in experiment [16] and in experiment [17] was inactive. Besides, the AC50 in experiment [5] was 45.9 µM (active); in experiment [6], 11.9 µM (active); in experiment [7] it was 6.07 µM (active); in experiment [19], 25 µM (active); in [20] it was 41.1 µM (active); in [15], 12.3 µM (active). Also, the AC50 in experiment [18] is 7.08 µM (active).
For the compound `CCOP(=O)(OCC)OC(=CCl)c1ccc(Cl)cc1Cl`, the outcome in [1], in experiment [2], in [3], in experiment [5], in experiment [6] and in [7] was inactive. For the same compound, the compound was called inactive in experiment [8], in experiment [9], in experiment [20], in [11], in experiment [12] and in experiment [13]. For the same compound, the outcome in experiment [14], in experiment [16] and in [18] was inactive. Besides, the half-maximal activity concentration (AC50) in experiment [4] was 11.1 µM (active); in [17] it was 6.62 µM (active).
